Inconclusive results are not listed. A number with no mark means an inactive call. Calls of active or inactive are those of the source. Calls follow the shape of the dose curve; as a rule, active = well fitted inhibition curve with a large enough effect; inconclusive = small, poorly fitted or top-dose-only effect; inactive = no such curve, though single readings can be large or run the other way.
Molecular target: Cytochrome P450 2C19 (Homo sapiens) (UniProt P33261)
Assay: qHTS Assay for Inhibitors and Substrates of Cytochrome P450 2C19 (AID 899); also: nearly all actives have a fitted effect of over 60% in size
Conditions: recombinant CYP2C19, luciferin-H EGE luminescence; series mostly up to 11.4 µM; activity, negative = inhibition: at the top concentration
How it was run: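 Luminescent read-out of luciferin formed from Luciferin-H EGE (10uM, equal to KM). Enzyme 5nM in 50mM KPO4; compound added, 10 min at 37C, then NADPH regenerating system for 60 min at 37C. Full inhibition defined by 57uM ketoconazole.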
% is scaled to controls: 0 for no effect and ±100 for the full control effect; potency is read from the fitted curve at half-maximal effect.

Chain of Cytochrome P450 2C19 (Homo sapiens) (P33261 whole entry, looked up): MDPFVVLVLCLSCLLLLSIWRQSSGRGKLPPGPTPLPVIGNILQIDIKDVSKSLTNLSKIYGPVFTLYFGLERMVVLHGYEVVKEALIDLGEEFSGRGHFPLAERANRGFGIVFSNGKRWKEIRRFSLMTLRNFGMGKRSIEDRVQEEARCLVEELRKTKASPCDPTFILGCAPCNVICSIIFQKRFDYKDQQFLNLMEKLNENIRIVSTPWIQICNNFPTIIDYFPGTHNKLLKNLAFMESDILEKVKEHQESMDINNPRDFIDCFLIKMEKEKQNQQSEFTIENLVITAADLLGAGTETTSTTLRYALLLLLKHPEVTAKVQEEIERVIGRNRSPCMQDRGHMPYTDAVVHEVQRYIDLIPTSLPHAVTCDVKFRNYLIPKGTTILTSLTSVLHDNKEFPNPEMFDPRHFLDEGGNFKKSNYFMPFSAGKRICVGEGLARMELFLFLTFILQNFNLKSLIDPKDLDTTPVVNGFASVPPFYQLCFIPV

Row | Compound | activity, negative = inhibition [%] | Potency
1 | CO[C@@H]1COC(=O)[C@H]2CCCN2C(=O)C/C=C\[C@@H](C)[C@H](OC)COC(=O)[C@H]2CCCN2C(=O)C/C=C\[C@H]1C | 67.2 | 
2 | CO[C@@H]1COC(=O)[C@H]2CCCN2C(=O)[C@@H](C)COC(=O)CCC[C@H]1C | 48 | 
3 | CC(=O)OC[C@@H]1O[C@@H](O/N=C2/C[C@@H](O)[C@@H](O)[C@@H]3[C@@H]4C(=O)N(C(C)(C)C)C(=O)[C@H]4CC[C@H]23)[C@H](OC(C)=O)[C@H](OC(C)=O)[C@@H]1OC(C)=O | 45.6 | 
4 | CCN1C(=O)[C@@H]2[C@H]3C(=CC[C@@H]2C1=O)C1(OCCCO1)[C@H]1O[C@@H]1[C@H]3O |  | 1580 nM (active)
5 | C=CC1=C[C@@H](O)C2OC2C12OCCCO2 (stereo partly specified) | 33.8 | 
6 | COC(=O)[C@H](Cc1ccccc1)NC(=O)[C@@H](C)CO |  | 1260 nM (active)
7 | CC(C)=CCC/C(C)=C/CO/N=C1/C[C@@H](O)[C@@H](O)[C@@H]2[C@@H]3C(=O)N(Cc4ccccc4)C(=O)[C@H]3CC[C@@H]12 | 62.5 | 
8 | CC(=O)OC[C@H]1O[C@@H](O/N=C2/[C@H]3O[C@@H]3[C@@H](O)[C@H]3[C@H]2CCn2c(=O)n(-c4ccccc4)c(=O)n23)[C@H](OC(C)=O)[C@@H](OC(C)=O)[C@@H]1OC(C)=O | 55.9 | 
9 | COc1ccc(O[C@H]2C=C[C@@H](c3ccccc3)O[C@@H]2CO/N=C(\C)CCN2CCc3nc(-c4ccccc4)c(-c4ccccc4)cc3C2)cc1 |  | 251 nM (active)
10 | CO[C@@H]1COC(=O)[C@H](Cc2ccccc2)NC(=O)C/C=C\[C@@H](C)[C@H](OC)COC(=O)[C@@H](C)NC(=O)C/C=C\[C@H]1C | 51.2 | 
11 | Cc1ccc(S(=O)(=O)N[C@H]2COC(=O)C/C=C\[C@@H](C)[C@H](NS(=O)(=O)c3ccc(C)cc3)COC(=O)[C@H](C)NC(=O)C/C=C\[C@H]2C)cc1 | 50.6 | 
12 | CCOC(=O)CCN1C(=O)[C@H]2[C@@H]3[C@H](O)[C@H](O)CC(=O)[C@H]3CC[C@H]2C1=O | 60.3 | 
13 | C#CCCCO/N=C1/C[C@@H](O)[C@@H](O)[C@@H]2[C@@H]3C(=O)N(Cc4ccccc4)C(=O)[C@H]3CC[C@@H]12 | 46.4 | 
14 | CC(=O)OC[C@@H]1O[C@H](C/C=N\O[C@@H](C)c2cn([C@H]3COC[C@H]3O)nn2)C=C[C@@H]1OC(C)=O | 69.6 | 
15 | C[C@@H]1/C=C\CC(=O)OC[C@H](C)C(=O)N[C@@H](C)C(=O)OC1 | 64 | 
16 | CO/N=C\[C@@H](NS(=O)(=O)c1ccc(C)cc1)[C@H](C)/C=C\CC(=O)OC |  | 3160 nM (active)
17 | COC(=O)C/C=C\[C@@H](C)[C@@H](/C=N\O[C@@H](C)c1cn([C@H]2COC[C@H]2O)nn1)OC | 50.1 | 
18 | O=C1[C@H]2[C@H]3[C@H](O)[C@H](O)C/C(=N/OCc4ccccc4)[C@H]3CC[C@@H]2C(=O)N1C[C@@H]1CCCO1 | 50.6 | 
19 | O=C1C[C@H](c2ccccc2)[C@@H](c2ccc(Br)cc2)O1 |  | 398 nM (active)
20 | C[C@H]1COC(=O)[C@H]2CCCN2C(=O)[C@@H](C)COC(=O)[C@H](Cc2ccccc2)NC1=O | 54.5 | 
21 | O=C1[C@H]2[C@H]3[C@H](O)[C@H](O)C/C(=N/OC[C@@H](O)COCc4ccco4)[C@@H]3CC[C@@H]2C(=O)N1C[C@@H]1CCCO1 | 13.1 | 
